Data published in PubChem BioAssay (Tox21).
Records with an inconclusive call do not appear. Active and inactive are the calls of the source. Unless noted, calls follow the shape of the dose curve; as a rule, active = well fitted curve in the direction sought with a large enough effect in the repeat runs; inconclusive = weak or mixed curves; inactive = no such curve, though single readings can be large; an effect the other way counts as inactive or inconclusive.

How the values were obtained:
[1] = target: Acetylcholinesterase (Homo sapiens) (UniProt P22303); assay: Acetylcholinesterase (AChE) small molecule antagonists: enzyme-based qHTS assay (AID 1347397; calls by dose curve; also: nearly all actives have a fitted effect of over 55% in size); details: Potency: AChE enzyme activity inhibition; outcome: AChE enzyme activity inhibition
Method in brief: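 Recombinant human AChE, dispensed at 50 mU/mL, was preincubated with Tox21 10K compounds or DMSO vehicle for 30 min at room temperature. DTNB plus acetylthiocholine was then added, and thiocholine was measured colorimetrically after a further 10 min.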

[2] = target: Acetylcholinesterase (Homo sapiens) (UniProt P22303); assay: Acetylcholinesterase (AChE) small molecule antagonists: enzyme-based qHTS assay with human liver microsomes (AID 1347399; calls by dose curve; also: nearly all actives have a fitted effect of over 60% in size); details: Potency: qHTS inhibition; outcome: qHTS inhibition
Method in brief: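 Recombinant human AChE (50 mU/mL in the enzyme mix) and human liver microsomes (0.25 mg/mL final) were preincubated with compound and NADPH (0.25 mg/mL final) for 30 min at 37 C. Acetylthiocholine/DTNB was then added; thiocholine was read colorimetrically after 10 min at room temperature.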

Aromatase (Homo sapiens) = Aromatase (Homo sapiens) (UniProt P11511); assay: qHTS assay to identify aromatase inhibitors (AID 743083); also: series mostly up to about 70 µM; nearly all actives have a fitted effect of over 55% in size
[3] = target: Aryl hydrocarbon receptor (Homo sapiens) (UniProt P35869); assay: qHTS assay to identify small molecule that activate the aryl hydrocarbon receptor (AhR) signaling pathway (AID 743085);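 also: HG2L7.5c1 human HepG2 liver cells with stably integrated DRE-driven firefly reporter; series mostly up to about 70 µM; nearly all actives have a fitted effect of over 15% in size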
Method in brief: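 Cell line HG2L7.5c1 (human hepatoma, 20× DRE-luc). Plated, 5 h 37C, compound/DMSO added, 24 h 37C. CellTiter-Fluor 30 min 37C → fluorescence; then ONE-Glo 30 min RT → luminescence.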

[4] = qHTS assay for small molecule agonists of the p53 signaling pathway (AID 651631; calls by dose curve; also: nearly all actives have a fitted effect of over 15% in size)
Method in brief: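 Read-out is beta-lactamase FRET fluorescence measured 2 h after substrate addition at room temperature, in HCT-116 cells with a p53 response element-driven reporter exposed to compounds for 16 h at 37 °C.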

[5] = qHTS assay for small molecules that induce genotoxicity in human embryonic kidney cells expressing luciferase-tagged ATAD5 (AID 651632); also: nearly all actives have a fitted effect of over 15% in size
Method in brief: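 Luminescent reporter readout, HEK293T ATAD5-luc line: 16 hr drug exposure (37C, 5% CO2) followed by Amplite, 30 min RT.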

[6] = qHTS assay for small molecule agonists of the p53 signaling pathway - cell viability (AID 651633; calls by dose curve;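 also: p53RE-bla HCT reporter cells with a stable beta-lactamase p53 reporter; series mostly up to about 83 µM; nearly all actives have a fitted effect of over 30% in size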)
Method in brief: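 p53RE-bla cells, seeded at 4,000 per well and rested 5 h at 37 C/5% CO2, received compounds in DMSO for 16 h at 37 C. CellTiter-Glo was then added, and luminescence was read after 30 min at room temperature to gauge cytotoxicity.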

[7] = qHTS assay for small molecules that induce genotoxicity in human embryonic kidney cells expressing luciferase-tagged ATAD5 - cell viability (AID 651634; calls by dose curve; also: nearly all actives have a fitted effect of over 25% in size)
Method in brief: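 Viability read: CellTiter-Fluor fluorescence, 30 min at 37C. Cells: HEK293T, luciferase-tagged ATAD5. Exposure: 15.5 hr, 37C, 5% CO2, compound or DMSO vehicle.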

[8] = qHTS assay for small molecule disruptors of the mitochondrial membrane potential - cell viability (AID 720634; calls by dose curve;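 also: human HepG2 liver cancer cells; series mostly up to about 83 µM; nearly all actives have a fitted effect of over 20% in size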)
Method in brief: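 HepG2, 1 hr compound, 37 C. ATP luminescence via CellTiter-Glo, 30 min RT, same well as m-MPI.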

[9] = qHTS assay for small molecule disruptors of the mitochondrial membrane potential (AID 720635)
Method in brief: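 HepG2 cells (2,000/well) attached overnight at 37C, then took compound for 1 hr at 37C, 5% CO2. Mito-MPS dye was added for 30 min; fluorescence was read at 490/535 nm (monomers) and 540/590 nm (aggregates).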

[10] = target: Glucocorticoid receptor (Homo sapiens) (UniProt P04150); assay: qHTS assay to identify small molecule agonists of the glucocorticoid receptor (GR) signaling pathway (AID 720691; active = well fitted activation curve with a large enough effect in the signal ratio in the repeat runs, not every such curve was filed as active; the % refers to the signal ratio)
Method in brief: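 qHTS in GR-bla HeLa cells: 4 h settling at 37 C/5% CO2, 18 h compound incubation at 37 C, 2 h LiveBLAzer B/G FRET substrate at room temperature, fluorescence intensity measured.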

[11] = target: Glucocorticoid receptor (Homo sapiens) (UniProt P04150); assay: qHTS assay to identify small molecule antagonists of the glucocorticoid receptor (GR) signaling pathway (AID 720692; active = well fitted inhibition curve with a large enough effect in the signal ratio in the repeat runs, not every such curve was filed as active; the % refers to the signal ratio)
Method in brief: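 Inhibition of glucocorticoid signalling is measured in HeLa cells with a GRE-controlled beta-lactamase reporter; cells are co-treated with compound and 5 nM dexamethasone (final) for 18 h before FRET substrate readout.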

[12] = qHTS assay to identify small molecule antagonists of the glucocorticoid receptor (GR) signaling pathway - cell viability counter screen (AID 720693); also: nearly all actives have a fitted effect of over 55% in size
[13] = qHTS assay for identifying genotoxic compounds that show differential cytotoxicity against isogenic chicken DT40 cell lines with known DNA damage response pathways - wild type cell line (AID 743012); also: nearly all actives have a fitted effect of over 60% in size
Method in brief: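 First, wild type DT40 cells were plated at 300 per well and equilibrated about 0.5 h at 37 C/5% CO2. Next, compounds in DMSO were added and exposure lasted 40 h. Finally, CellTiter-Glo was added for 30 min at room temperature and luminescence recorded.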

[14] = qHTS assay for identifying genotoxic compounds that show differential cytotoxicity against isogenic chicken DT40 cell lines with known DNA damage response pathways - Rev3 mutant cell line (AID 743014); also: nearly all actives have a fitted effect of over 55% in size
[15] = qHTS assay for identifying genotoxic compounds that show differential cytotoxicity against isogenic chicken DT40 cell lines with known DNA damage response pathways - Rad54/Ku70 mutant cell line (AID 743015); also: nearly all actives have a fitted effect of over 60% in size
[16] = qHTS assay to identify small molecule antagonists of the androgen receptor (AR) signaling pathway - cell viability counter screen (AID 743033; also: nearly all actives have a fitted effect of over 45% in size)
[17] = target: Androgen receptor (Homo sapiens) (UniProt P10275); assay: qHTS assay to identify small molecule antagonists of the androgen receptor (AR) signaling pathway (AID 743035; active = well fitted inhibition curve with a large enough effect in the signal ratio in the repeat runs, not every such curve was filed as active; the % refers to the signal ratio)
Method in brief: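 Beta-lactamase FRET read (2 h RT incubation with LiveBLAzer B/G) following 16 h of compound plus R1881 treatment of AR-UAS-bla HEK293 cells, which had been pre-incubated 4 h at 37C.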

[18] = target: Androgen receptor (Homo sapiens) (UniProt P10275); assay: qHTS assay to identify small molecule agonists of the androgen receptor (AR) signaling pathway using the MDA cell line (AID 743040; also: nearly all actives have a fitted effect of over 20% in size)
Method in brief: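 MDA-kb2 breast carcinoma cells stably carrying an MMTV-driven luciferase reporter (AR- and GR-responsive) were seeded and held 5 h at 37C, 0% CO2, then exposed to compounds in DMSO for 16 h. Luminescence was read 30 min after ONE-Glo addition.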

[19] = qHTS assay to identify small molecule antagonists of the androgen receptor (AR) signaling pathway using the MDA cell line - cell viability counter screen (AID 743041; also: nearly all actives have a fitted effect of over 45% in size)
Method in brief: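 MDA-kb2 AR-luc human breast carcinoma cells (MMTV-luciferase, AR/GR responsive) were treated with compounds plus R1881 agonist for 16 h at 37 °C. Viability was read as CellTiter-Fluor fluorescence in the same wells as the reporter assay.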

[20] = target: Androgen receptor (Homo sapiens) (UniProt P10275); assay: qHTS assay to identify small molecule antagonists of the androgen receptor (AR) signaling pathway using the MDA cell line (AID 743042; also: nearly all actives have a fitted effect of over 55% in size)
Method in brief: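 MDA-kb2 cells (human breast carcinoma, stably carrying an MMTV-luciferase reporter responsive to AR and GR) were plated at 3,000 cells/well and preincubated 5 hr at 37C, then given compound plus R1881 agonist for 16 h. ONE-Glo luminescence was read.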

[21] = target: Estrogen receptor (Homo sapiens) (UniProt P03372); assay: qHTS assay to identify small molecule antagonists of the estrogen receptor alpha (ER-alpha) signaling pathway (AID 743069; active = well fitted curve in the direction sought with a large enough effect in the signal ratio in the repeat runs, not every such curve was filed as active; the % refers to the signal ratio)
Method in brief: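 HEK293 cells stably carrying an ER-alpha-UAS-bla beta-lactamase reporter were pre-cultured overnight in 2% charcoal-stripped FBS medium. Test compounds in DMSO were added together with 17beta-estradiol for 18 hr at 37C. Read-out was fluorescence after 2 hr with LiveBLAzer B/G FRET substrate at room temperature.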

[22] = qHTS assay to identify small molecule antagonists of the estrogen receptor alpha (ER-alpha) signaling pathway - cell viability counter screen (AID 743074; calls by dose curve; also: nearly all actives have a fitted effect of over 45% in size)
[23] = target: Estrogen receptor (Homo sapiens) (UniProt P03372); assay: qHTS assay to identify small molecule agonists of the estrogen receptor alpha (ER-alpha) signaling pathway (AID 743075; calls by dose curve)
[24] = target: Estrogen receptor (Homo sapiens) (UniProt P03372); assay: qHTS assay to identify small molecule agonists of the estrogen receptor alpha (ER-alpha) signaling pathway using the BG1 cell line (AID 743079); also: nearly all actives have a fitted effect of over 20% in size
[25] = qHTS assay to identify small molecule antagonists of the estrogen receptor alpha (ER-alpha) signaling pathway using the BG1 cell line (AID 743080; calls by dose curve;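 also: BG1 cells stimulated with 17beta-estradiol alongside compound; series mostly up to about 70 µM; nearly all actives have a fitted effect of over 25% in size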)
Method in brief: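 Seeding, 24 h rest, compound transfer from DMSO, 17beta-estradiol addition, 21.5 h incubation, CellTiter-Fluor (30 min, 37 C), then ONE-Glo (30 min, room temperature): this sequence was run on BG1-Luc-4E2 reporter cells.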

[26] = qHTS assay to identify small molecule antagonists of the estrogen receptor alpha (ER-alpha) signaling pathway using the BG1 cell line - cell viability counter screen (AID 743081);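 also: compound given together with 17beta-estradiol as the ER stimulus; series mostly up to about 70 µM; nearly all actives have a fitted effect of over 45% in size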
[27] = qHTS assay to identify aromatase inhibitors - cell viability counter screen (AID 743084)
[28] = qHTS assay to identify small molecule that activate the aryl hydrocarbon receptor (AhR) signaling pathway - cell viability counter screen (AID 743086)
Method in brief: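 HepG2-AhR-luc (HG2L7.5c1) cells, 4000/well, were preincubated 5 h at 37C, exposed to compound in qHTS format for 24 hr at 37C, then given CellTiter-Fluor for 30 min; viability was read as fluorescence in the reporter wells.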

[29] = target: Peroxisome proliferator-activated receptor gamma (Homo sapiens) (UniProt P37231); assay: qHTS assay to identify small molecule agonists of the peroxisome proliferator-activated receptor gamma (PPARg) signaling pathway (AID 743094; active = well fitted activation curve with a large enough effect in the signal ratio in the repeat runs, not every such curve was filed as active; the % refers to the signal ratio)
Method in brief: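 Compounds dissolved in DMSO were added to PPARg UAS-bla HEK293H cells for 17 h at 37C, and reporter expression was quantified by fluorescence intensity after 1 h with LiveBLAzer B/G FRET substrate.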

[30] = target: Acetylcholinesterase (Homo sapiens) (UniProt P22303); assay: Acetylcholinesterase (AChE) small molecule antagonists: fluorescence cell-based qHTS assay (AID 1347398; calls by dose curve; also: nearly all actives have a fitted effect of over 50% in size); details: Potency: AChE activity; outcome: AChE activity
Method in brief: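 Human SH-SY5Y cells were plated overnight at 37 C, exposed to compound for 30 min at 37 C, 5% CO2, then given acetylthiocholine plus Thiolite Green for 40 min at room temperature; thiocholine fluorescence (Ex/Em 490/520 nm) reports endogenous AChE activity.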

Measured: Potency

Aryl hydrocarbon receptor (Homo sapiens), sequence (P35869 whole entry, looked up): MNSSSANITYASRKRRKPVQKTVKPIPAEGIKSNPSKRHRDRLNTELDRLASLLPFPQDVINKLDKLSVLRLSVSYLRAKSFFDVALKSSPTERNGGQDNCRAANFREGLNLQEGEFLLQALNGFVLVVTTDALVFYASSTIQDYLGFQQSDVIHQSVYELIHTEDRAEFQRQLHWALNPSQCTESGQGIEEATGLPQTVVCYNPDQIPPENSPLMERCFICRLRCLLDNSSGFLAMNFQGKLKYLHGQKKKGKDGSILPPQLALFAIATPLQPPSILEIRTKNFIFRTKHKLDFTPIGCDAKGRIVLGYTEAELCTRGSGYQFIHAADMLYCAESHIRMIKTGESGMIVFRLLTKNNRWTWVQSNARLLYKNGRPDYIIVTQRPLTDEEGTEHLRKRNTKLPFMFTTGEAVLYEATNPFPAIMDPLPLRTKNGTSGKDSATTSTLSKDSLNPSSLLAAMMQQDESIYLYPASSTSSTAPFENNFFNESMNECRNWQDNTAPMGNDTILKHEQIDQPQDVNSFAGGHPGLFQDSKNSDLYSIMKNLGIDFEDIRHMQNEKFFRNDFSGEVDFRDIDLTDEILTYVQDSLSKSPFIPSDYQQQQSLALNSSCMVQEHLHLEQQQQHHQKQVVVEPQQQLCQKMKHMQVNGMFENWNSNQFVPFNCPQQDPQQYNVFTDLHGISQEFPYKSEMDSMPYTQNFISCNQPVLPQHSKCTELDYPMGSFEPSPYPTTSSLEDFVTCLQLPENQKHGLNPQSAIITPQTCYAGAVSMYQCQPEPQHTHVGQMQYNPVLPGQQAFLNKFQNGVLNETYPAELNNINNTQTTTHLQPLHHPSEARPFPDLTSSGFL
Acetylcholinesterase (Homo sapiens), sequence (P22303 whole entry, looked up): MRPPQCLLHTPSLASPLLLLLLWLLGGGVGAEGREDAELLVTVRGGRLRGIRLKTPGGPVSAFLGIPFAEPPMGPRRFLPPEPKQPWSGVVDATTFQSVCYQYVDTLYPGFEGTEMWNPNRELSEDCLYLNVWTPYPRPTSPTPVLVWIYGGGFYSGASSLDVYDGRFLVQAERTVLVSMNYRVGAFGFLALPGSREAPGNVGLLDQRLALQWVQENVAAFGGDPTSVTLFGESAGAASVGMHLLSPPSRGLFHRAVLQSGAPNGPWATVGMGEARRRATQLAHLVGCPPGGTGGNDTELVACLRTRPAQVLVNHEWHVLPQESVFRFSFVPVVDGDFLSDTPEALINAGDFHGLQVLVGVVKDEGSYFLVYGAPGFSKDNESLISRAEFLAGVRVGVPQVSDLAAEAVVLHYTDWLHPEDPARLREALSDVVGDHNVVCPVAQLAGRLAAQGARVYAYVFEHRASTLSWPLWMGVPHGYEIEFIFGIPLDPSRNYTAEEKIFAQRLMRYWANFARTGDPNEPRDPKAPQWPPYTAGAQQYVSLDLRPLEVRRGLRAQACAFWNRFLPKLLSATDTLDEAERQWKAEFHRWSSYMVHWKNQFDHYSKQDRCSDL
Androgen receptor (Homo sapiens), sequence (P10275 whole entry, looked up): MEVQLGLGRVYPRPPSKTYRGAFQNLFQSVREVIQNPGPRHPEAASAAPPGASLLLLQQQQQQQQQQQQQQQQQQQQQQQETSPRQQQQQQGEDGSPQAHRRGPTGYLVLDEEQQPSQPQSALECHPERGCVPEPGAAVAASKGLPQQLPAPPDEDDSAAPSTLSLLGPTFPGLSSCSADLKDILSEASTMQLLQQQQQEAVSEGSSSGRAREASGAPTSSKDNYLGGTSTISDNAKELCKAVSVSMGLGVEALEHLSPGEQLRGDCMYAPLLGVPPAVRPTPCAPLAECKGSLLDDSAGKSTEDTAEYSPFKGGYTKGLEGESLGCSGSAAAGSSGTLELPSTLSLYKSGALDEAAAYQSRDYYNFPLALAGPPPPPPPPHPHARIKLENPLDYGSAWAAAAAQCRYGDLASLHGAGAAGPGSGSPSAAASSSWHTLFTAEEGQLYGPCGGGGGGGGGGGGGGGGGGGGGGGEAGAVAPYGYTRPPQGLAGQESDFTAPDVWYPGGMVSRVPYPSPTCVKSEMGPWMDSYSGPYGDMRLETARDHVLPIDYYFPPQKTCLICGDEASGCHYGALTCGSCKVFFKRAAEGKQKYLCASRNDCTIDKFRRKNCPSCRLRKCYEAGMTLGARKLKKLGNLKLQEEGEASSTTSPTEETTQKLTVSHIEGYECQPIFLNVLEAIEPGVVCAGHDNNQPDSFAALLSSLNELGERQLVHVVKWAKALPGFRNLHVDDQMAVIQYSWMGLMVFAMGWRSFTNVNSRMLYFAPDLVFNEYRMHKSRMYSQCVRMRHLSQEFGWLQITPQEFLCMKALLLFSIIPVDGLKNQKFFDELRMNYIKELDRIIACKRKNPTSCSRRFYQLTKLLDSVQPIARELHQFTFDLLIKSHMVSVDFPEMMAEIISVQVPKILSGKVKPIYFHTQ
Estrogen receptor (Homo sapiens), sequence (P03372 whole entry, looked up): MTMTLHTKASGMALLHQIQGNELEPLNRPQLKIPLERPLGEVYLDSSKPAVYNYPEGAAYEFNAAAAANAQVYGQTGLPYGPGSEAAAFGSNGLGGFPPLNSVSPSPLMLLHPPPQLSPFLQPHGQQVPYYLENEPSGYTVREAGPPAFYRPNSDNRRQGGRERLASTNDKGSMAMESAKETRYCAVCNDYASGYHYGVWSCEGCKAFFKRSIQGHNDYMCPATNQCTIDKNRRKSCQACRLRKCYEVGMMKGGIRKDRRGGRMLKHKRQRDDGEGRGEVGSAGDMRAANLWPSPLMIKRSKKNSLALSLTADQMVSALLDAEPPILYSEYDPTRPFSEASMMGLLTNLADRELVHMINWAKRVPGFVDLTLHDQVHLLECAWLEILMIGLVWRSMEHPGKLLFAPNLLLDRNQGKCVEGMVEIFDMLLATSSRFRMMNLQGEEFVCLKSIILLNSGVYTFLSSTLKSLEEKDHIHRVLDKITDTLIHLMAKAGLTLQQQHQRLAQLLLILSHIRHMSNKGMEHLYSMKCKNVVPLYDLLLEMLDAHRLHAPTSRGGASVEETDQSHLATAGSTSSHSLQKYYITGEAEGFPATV
Aromatase (Homo sapiens), sequence (P11511 whole entry, looked up): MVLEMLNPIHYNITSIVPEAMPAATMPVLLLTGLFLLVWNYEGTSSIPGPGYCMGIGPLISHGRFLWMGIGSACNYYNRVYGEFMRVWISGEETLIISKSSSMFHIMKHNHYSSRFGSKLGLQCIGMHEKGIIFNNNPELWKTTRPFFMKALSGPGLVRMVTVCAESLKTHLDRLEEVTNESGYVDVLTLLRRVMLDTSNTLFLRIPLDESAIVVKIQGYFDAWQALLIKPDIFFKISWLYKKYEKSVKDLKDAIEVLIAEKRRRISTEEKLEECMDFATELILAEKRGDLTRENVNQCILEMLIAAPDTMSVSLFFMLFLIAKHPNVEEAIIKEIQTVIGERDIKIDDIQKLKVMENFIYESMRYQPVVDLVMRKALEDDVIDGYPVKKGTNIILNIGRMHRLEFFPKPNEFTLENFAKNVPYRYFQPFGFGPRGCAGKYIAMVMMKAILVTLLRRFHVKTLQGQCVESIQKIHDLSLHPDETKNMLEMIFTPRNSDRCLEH
Glucocorticoid receptor (Homo sapiens), sequence (P04150 whole entry, looked up): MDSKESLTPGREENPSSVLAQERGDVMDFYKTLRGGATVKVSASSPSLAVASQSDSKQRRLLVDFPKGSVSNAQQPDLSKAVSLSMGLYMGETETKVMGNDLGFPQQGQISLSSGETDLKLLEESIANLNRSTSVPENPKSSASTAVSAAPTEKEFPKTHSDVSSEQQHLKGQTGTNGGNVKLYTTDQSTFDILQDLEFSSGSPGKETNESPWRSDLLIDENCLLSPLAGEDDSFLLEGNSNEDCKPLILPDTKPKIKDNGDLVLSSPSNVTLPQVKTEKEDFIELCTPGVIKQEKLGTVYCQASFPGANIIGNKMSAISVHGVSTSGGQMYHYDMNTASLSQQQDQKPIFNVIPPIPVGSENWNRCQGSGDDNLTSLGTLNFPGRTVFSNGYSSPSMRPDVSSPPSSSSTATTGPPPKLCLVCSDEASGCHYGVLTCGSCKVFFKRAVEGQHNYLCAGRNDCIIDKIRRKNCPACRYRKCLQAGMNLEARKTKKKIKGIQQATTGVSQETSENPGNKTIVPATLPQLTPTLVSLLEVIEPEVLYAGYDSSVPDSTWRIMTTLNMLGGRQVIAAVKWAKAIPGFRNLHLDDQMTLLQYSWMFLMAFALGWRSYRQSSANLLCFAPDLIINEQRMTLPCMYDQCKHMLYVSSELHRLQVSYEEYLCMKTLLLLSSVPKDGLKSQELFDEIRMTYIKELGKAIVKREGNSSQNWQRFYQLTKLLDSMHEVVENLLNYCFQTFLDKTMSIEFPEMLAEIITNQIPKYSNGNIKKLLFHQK
Peroxisome proliferator-activated receptor gamma (Homo sapiens), sequence (P37231 whole entry, looked up): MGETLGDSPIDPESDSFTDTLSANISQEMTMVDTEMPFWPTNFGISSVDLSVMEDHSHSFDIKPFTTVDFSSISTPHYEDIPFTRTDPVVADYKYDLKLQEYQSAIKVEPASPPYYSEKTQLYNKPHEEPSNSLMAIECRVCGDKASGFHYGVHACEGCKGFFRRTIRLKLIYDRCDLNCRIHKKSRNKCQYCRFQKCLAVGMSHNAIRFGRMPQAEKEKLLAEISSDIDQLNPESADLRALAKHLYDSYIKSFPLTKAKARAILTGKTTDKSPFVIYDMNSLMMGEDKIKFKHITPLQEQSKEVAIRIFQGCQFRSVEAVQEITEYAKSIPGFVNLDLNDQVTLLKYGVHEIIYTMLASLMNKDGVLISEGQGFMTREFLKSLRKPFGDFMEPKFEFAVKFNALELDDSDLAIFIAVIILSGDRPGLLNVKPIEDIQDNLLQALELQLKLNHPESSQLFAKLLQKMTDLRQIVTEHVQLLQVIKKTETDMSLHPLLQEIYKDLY

CCN(CC)CCNC(=O)c1ccc(NC(C)=O)cc1
inactive: [1] | [2]

O=C(O)c1cccc(N(Cc2cccnc2)c2ccc(OC(F)F)c(OC(F)F)c2)c1
inactive: [1] | [2]

N=C1N=C(N)c2cc3ccccc3cc21
inactive: [2]

C1CCc2nnnn2CC1
inactive: Aromatase (Homo sapiens) | [3]

CNC(C)[C@@H]1CC[C@@H](N)[C@@H](O[C@H]2[C@H](O)[C@@H](O[C@H]3OC[C@](C)(O)[C@H](NC)[C@H]3O)[C@H](N)C[C@@H]2N)O1 (stereo not given in full)
inactive: [4] | [5] | [6] | [7] | [8] | [9] | [10] | [11] | [12] | [13] | [14] | [15] | [16] | [17] | [18] | [19] | [20] | [21] | [22] | [23] | [24] | [25] | [26] | Aromatase (Homo sapiens) | [27] | [3] | [28] | [29]

O=[N+]([O-])O[C@@H]1CO[C@H]2[C@@H]1OC[C@@H]2O
inactive: Aromatase (Homo sapiens) | [3]

Nc1ccc(Oc2ccc(N)c(N)c2)cc1
inactive: [30] | [2]

C=CC(=O)OCCN(CC)CC
inactive: [2]
